# Reference: ChEMBL document CHEMBL3988442, “University of Dundee, Small-Polar-MMV Screening Library” (2021)
# For some of these results: Measured potencies and affinities stand elsewhere.
# Columns and labels:
# Set-up in all cases: scale not given: direction of the effect not stated beside the values
# [1] = biological target: Protein translocase subunit SecA (Escherichia coli (strain K12)) (UniProt P10408); experiment: Assay to Identify E. coli SecA ATPase Inhibitors; assay type: functional; details: 30 µM
# Sequence of Protein translocase subunit SecA (Escherichia coli (strain K12)) (P10408 whole entry): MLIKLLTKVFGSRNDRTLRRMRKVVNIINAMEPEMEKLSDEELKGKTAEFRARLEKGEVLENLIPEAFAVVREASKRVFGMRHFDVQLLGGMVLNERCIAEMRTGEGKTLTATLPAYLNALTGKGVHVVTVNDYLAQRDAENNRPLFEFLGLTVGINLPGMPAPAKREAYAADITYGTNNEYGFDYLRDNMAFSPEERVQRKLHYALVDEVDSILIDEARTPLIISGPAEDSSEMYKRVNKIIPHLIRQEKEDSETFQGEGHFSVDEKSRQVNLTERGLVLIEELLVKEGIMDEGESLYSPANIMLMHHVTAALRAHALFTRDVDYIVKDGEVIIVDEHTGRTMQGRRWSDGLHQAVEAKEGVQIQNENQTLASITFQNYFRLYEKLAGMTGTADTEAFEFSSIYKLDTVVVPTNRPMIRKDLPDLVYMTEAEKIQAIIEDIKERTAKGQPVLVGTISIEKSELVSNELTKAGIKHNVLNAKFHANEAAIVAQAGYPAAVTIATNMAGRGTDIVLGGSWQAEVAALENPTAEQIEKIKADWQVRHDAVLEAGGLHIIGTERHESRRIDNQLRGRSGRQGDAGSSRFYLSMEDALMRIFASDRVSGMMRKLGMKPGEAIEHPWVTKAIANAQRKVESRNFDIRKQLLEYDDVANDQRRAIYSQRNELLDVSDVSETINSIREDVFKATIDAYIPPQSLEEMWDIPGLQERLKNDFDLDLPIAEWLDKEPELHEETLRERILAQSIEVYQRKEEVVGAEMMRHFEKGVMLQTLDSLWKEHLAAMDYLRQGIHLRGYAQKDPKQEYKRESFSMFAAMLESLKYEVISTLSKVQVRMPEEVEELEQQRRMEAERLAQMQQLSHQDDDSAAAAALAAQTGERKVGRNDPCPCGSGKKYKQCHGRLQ
# [2] = biological target: T1, Ubiquitin-activating enzyme e1, putative (Leishmania donovani (strain BPK282A1)) (UniProt E9BSI1); experiment: Leishmania donovani Ubiquitin Activating Enzyme (LdE1); assay type: functional; details: 30 µM
# T1 sequence (whole entry): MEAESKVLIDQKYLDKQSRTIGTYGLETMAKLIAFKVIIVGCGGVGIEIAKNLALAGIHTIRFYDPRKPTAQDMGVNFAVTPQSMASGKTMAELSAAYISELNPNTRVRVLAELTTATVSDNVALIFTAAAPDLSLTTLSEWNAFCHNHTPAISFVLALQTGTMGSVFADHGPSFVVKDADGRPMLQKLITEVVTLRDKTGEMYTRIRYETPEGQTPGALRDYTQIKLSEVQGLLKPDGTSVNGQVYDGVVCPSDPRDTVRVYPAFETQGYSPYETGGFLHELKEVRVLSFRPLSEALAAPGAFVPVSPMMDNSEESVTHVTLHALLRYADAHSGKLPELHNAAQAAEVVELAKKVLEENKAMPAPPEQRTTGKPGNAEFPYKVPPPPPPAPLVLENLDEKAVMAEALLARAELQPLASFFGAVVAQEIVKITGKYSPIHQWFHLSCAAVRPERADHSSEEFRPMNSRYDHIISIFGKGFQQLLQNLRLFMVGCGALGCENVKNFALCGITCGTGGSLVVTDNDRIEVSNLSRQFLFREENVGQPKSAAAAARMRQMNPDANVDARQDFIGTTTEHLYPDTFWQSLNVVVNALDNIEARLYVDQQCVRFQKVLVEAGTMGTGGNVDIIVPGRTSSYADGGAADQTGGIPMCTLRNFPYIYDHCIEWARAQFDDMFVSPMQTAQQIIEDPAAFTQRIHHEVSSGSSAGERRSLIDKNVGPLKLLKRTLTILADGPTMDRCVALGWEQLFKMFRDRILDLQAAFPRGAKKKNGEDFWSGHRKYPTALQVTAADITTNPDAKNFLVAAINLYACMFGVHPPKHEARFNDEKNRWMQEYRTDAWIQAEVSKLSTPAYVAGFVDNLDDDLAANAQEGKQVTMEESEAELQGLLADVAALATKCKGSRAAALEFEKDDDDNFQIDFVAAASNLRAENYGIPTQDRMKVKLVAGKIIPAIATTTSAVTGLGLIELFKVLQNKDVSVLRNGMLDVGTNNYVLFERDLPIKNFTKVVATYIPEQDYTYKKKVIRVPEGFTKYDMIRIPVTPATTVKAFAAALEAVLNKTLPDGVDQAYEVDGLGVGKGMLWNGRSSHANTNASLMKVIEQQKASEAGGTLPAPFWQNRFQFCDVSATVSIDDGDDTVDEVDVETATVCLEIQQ
# [3] = biological target: AMP-activated protein kinase, AMPK (Homo sapiens) (UniProt P54646+O43741+P54619+Q9UGJ0+Q9Y478+Q13131+Q9UGI9); experiment: AMP-dependent Kinase enzyme assay. An in vitro enzyme assay that detects ADP turnover that is directly proportional to AMPK activity. This uses naive AMPK that is activated during the assay with MK-8722; assay type: functional; details: 30 µM
# [4] = biological target: Sialic acid-binding Ig-like lectin 9 (Homo sapiens) (UniProt Q9Y336); experiment: Hs-Siglec9 ALPHAscreen SOP 20170721; details: 10 µM
# Sequence of Sialic acid-binding Ig-like lectin 9 (Homo sapiens) (Q9Y336 whole entry): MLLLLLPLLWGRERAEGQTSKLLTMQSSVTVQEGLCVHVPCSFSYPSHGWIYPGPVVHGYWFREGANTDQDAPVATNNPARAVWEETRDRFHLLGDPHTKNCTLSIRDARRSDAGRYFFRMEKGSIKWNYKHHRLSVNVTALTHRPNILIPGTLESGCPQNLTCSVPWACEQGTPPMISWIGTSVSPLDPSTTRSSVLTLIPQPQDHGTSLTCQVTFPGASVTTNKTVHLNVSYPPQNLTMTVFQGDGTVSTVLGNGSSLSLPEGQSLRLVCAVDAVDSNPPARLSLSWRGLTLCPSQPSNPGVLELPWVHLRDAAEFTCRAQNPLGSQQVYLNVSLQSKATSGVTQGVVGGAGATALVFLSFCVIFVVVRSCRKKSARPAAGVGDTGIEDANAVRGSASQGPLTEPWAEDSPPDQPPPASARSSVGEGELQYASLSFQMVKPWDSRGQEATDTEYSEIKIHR
# [5] = test system: Trypanosoma cruzi; experiment: Trypanosoma cruzi phosphomannomutase and mannose-1-phosphate guanylyltransferase assay; assay type: functional; details: 10 µM
# [6] = biological target: T2, Arginase-2, mitochondrial (Homo sapiens) (UniProt P78540); experiment: in vitro enzyme assay to detect the production of urea directly proportional to the activity of Arginase II; assay type: functional; details: 33.3 µM; further: in the data most compounds retested in dose-response had high values
# T2 sequence (whole entry): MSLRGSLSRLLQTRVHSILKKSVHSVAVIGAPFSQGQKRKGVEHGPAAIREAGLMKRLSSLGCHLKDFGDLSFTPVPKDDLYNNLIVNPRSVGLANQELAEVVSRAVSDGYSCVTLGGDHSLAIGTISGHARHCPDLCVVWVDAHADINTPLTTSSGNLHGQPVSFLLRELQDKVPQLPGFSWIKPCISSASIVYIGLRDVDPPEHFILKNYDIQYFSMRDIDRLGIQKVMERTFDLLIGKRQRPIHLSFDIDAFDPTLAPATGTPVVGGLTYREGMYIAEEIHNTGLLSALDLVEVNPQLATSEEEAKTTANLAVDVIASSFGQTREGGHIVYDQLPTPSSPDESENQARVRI
# [7] = biological target: T3, Proteasome subunit beta (Trypanosoma cruzi) (UniProt O96673); experiment: Trypanosoma cruzi proteasome chymotrypsin-like activity (TcProtChymo) assay.; further: in the data most compounds retested in dose-response had high values; assay type: functional; details: 9.37 µM
# T3 sequence (whole entry): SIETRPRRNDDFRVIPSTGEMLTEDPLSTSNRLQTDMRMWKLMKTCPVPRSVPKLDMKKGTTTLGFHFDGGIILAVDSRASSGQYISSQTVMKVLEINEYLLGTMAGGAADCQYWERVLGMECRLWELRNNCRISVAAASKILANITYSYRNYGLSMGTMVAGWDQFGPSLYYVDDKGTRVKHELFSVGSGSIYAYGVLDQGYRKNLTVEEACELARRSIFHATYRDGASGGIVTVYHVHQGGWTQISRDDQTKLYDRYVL
# [8] = organism: Homo sapiens; experiment: To identify inhibition of the IFN signalling (Jak-Stat) pathway via expression of an eGFP reporter gene under the control of an IFN-stimulated response element (ISRE) containing MxA promoter.; assay type: functional; details: 30 µM
# [9] = biological target: T4, Tyrosyl-tRNA synthetase, putative (Trypanosoma cruzi (strain CL Brener)) (UniProt Q4DSP6); experiment: Trypanosoma cruzi tyrosyl tRNA synthetase (TcYRS) _High Tyrosine SOP; assay type: functional; details: 30 µM; further: in the data most compounds retested in dose-response had high values
# T4 sequence (whole entry): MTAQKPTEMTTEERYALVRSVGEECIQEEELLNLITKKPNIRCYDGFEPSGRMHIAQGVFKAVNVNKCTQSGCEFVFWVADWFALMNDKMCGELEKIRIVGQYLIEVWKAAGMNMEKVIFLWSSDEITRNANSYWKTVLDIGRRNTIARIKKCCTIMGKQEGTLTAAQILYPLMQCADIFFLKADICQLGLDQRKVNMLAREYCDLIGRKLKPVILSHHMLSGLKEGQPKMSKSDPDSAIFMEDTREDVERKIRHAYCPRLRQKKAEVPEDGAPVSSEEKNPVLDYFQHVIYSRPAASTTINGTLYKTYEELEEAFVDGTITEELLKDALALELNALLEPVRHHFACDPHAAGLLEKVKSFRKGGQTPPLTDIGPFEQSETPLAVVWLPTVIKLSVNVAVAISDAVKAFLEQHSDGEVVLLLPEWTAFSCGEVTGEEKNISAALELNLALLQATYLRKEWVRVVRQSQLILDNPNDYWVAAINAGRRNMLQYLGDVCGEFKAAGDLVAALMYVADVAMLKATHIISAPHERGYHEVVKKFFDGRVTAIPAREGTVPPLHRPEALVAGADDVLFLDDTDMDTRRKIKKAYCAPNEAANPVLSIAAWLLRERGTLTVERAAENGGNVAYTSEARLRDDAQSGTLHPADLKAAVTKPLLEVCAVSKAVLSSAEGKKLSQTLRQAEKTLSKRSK
# [10] = biological target: T4, Tyrosyl-tRNA synthetase, putative (Trypanosoma cruzi (strain CL Brener)); experiment: Trypanosoma cruzi tyrosyl tRNA synthetase (TcYRS) SOP; assay type: functional; details: 30 µM
# [11] = biological target: Chromo domain-containing protein 1 (Saccharomyces cerevisiae (strain ATCC 204508 / S288c) (Baker's yeast)) (UniProt P32657); experiment: ScCHD-1 Enzyme Inhibition Assay; assay type: functional; details: 30 µM; further: in the data most compounds retested in dose-response had high values
# Sequence of Chromo domain-containing protein 1 (Saccharomyces cerevisiae (strain ATCC 204508 / S288c) (Baker's yeast)) (P32657 whole entry, the tested form may be a part): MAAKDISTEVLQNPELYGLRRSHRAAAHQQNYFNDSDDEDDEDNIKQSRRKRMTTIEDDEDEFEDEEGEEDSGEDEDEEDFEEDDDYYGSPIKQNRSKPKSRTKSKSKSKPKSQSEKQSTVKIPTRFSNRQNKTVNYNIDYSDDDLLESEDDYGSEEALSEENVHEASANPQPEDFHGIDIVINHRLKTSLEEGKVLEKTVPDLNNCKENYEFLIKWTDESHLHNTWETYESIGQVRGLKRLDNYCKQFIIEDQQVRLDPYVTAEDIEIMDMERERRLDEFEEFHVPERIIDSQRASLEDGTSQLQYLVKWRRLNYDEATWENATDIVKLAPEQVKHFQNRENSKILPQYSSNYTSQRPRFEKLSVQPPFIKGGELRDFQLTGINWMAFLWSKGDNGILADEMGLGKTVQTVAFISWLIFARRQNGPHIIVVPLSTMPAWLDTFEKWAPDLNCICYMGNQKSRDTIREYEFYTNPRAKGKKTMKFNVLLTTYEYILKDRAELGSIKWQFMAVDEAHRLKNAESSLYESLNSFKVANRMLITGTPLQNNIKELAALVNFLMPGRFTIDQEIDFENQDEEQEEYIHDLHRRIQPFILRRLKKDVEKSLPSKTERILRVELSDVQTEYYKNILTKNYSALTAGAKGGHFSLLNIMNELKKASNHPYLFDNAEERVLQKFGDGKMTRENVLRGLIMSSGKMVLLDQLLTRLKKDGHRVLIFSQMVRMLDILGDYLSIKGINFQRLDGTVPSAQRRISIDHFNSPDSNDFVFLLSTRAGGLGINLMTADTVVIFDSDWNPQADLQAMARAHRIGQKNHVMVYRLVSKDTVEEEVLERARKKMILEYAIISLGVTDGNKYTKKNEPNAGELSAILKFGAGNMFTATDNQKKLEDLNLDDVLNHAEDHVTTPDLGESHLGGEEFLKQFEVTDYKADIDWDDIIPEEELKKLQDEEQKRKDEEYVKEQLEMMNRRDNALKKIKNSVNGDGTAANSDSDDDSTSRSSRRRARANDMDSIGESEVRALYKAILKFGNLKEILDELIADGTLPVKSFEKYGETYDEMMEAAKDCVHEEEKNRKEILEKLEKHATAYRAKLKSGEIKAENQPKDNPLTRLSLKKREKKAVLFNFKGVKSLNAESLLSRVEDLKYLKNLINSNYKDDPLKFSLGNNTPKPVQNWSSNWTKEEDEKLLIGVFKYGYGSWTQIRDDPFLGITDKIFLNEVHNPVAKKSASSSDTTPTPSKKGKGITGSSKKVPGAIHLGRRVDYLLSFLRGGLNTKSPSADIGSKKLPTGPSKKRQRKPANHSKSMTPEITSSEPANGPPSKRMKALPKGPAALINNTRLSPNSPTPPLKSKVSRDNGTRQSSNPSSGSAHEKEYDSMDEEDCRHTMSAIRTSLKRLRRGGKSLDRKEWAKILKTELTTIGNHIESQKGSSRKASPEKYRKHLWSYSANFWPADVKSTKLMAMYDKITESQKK
Structure (SMILES),Percent Effect [1] [%],Percent Effect [2] [%],Percent Effect [3] [%],Percent Effect [4] [%],Percent Effect [5] [%],Percent Effect [6] [%],Percent Effect [7] [%],Percent Effect [8] [%],Percent Effect [9] [%],Percent Effect [10] [%],Percent Effect [11] [%]
CCc1nnc2n1CCN(C(=O)CN(C)Cc1ccccc1)C2,-2.83,7.89,-9.27,7.43,5.88,2.16,4.32,-5.24,4.43,18.5,-4.71
COCC(O)CN(C)C(=O)NC1CCN(Cc2ccccn2)CC1 (stereo not given),-2.64,28.6,-7.26,1.62,4.31,-2.85,15.4,7.67,5.83,24.4,-8.51
CCc1cnc(CN(C(C)=O)C2CCN(CCc3cccs3)C2)o1 (stereo not given),-3.22,13.2,0.738,-12.5,-4.95,2.16,21.6,4.61,7.39,6.17,-8.12
O=C(CN1CCCC1Cn1cncn1)NCCc1c(F)cccc1F (stereo not given),-9.37,18.4,-9.7,10.3,11.9,0.719,7.36,-5.35,5.42,18.5,-10.6
Cc1c[nH]nc1C1CCN(S(=O)(=O)N(C)C)CC1,-3.15,1.35,-2.65,1.12,-7.12,-1.16,-3.59,9.82,2.15,6.49,-2.55
COc1ccnc(N2CCN(C(=O)c3csc(C4CC4)n3)CC2)n1,-4.82,2.7,2.76,-1.98,-2.05,4.22,-0.601,0.351,0,8.64,-4.46
COc1cc(C(=O)N(C2CC2)C2CC(=O)NC2=O)ccc1C (stereo not given),0.67,12.7,4.42,4.45,-7.84,8.37,1.72,24.4,4.43,11.4,-4.59
CCN(CCC(F)(F)F)C(=O)Nc1cccc(N2CCOCC2)c1,-2.27,5.41,-8.53,14.9,2.12,-2.38,5.52,16.4,2.65,7.32,-3.36
c1ccc(CCN2CCOC(Cn3cccn3)C2)nc1 (stereo not given),-6.2,5.2,-1.28,6.84,7.54,1.05,3.15,5.5,3.81,11.8,-7.53
CCN(C)c1ncnc2c1CCN(Cc1csc(C)n1)CC2,-0.747,8.11,4.65,2.61,-1.07,4.78,25.1,-16.4,6.49,15.4,-2.96
O=C(c1ccccn1)N1CCc2nc(-c3cnccn3)nc(O)c2C1,0.65,12.2,8.6,0.354,-3.36,-0.232,11.7,14.4,4.3,14.3,-12.2
CCN(CC)C1CCN(C(=O)NCc2c(C)noc2C)CC1,-3.56,5.48,-3.43,2.27,0.198,-3.59,10.9,-3.14,7.29,13.6,-1.04
Cn1cccc1CCC(=O)N1CCC2(CC1)c1ccccc1CC2O (stereo not given),0.249,13,-1.66,10.8,4.23,-38.6,20.6,21.3,11.8,16.1,5.42
Cc1cc(C)n(CC2CCCN2C(=O)c2c[nH]c3ncccc23)n1 (stereo not given),-3.09,-2.7,10.7,5.96,-4.18,4.99,-3.05,24.1,-0.99,-6.1,12.6
CN(Cc1ccc(F)cc1)C(=O)Cn1nc(-c2ccc(F)cc2)oc1=O,-0.937,2.63,0.873,-13.2,-7.3,11.8,15.4,14.9,-7.45,-2.6,-7.96
C[C@@H]1CN(C(=O)c2ccsc2)C[C@]12CCN(c1ccsc1)C2=O,-3.14,0,13.8,-0.135,-3.54,-1.63,2.91,5.8,5.32,3.85,0.408
CN(C(=O)Cn1nc(-c2ccc(F)cc2)ccc1=O)C1CCS(=O)(=O)C1 (stereo not given),-7.39,10.5,7.4,10.6,1.85,-16.6,6.81,-4.86,3.19,7.79,-3.65
O=C(c1cncc(N2CCC(O)(CO)CC2)n1)N1CCCC1,-4.63,5.33,-3.65,8.86,6.72,0,16.9,-11.2,9.29,18.5,-7.99
COc1ccc2c(c1)C1(CCN(Cc3ccncc3)CC1)N(C)CC2,-3.01,7.79,2.38,7.8,-3.06,0.645,14.4,-6.76,0,3.85,-8.34
CS(=O)(=O)N[C@@H]1CCO[C@]2(CCN(C(=O)C3=CCCC3)C2)C1,-2.88,13.5,3.79,-4.46,-2.25,14.3,23.2,-15.3,5.41,12.8,-3.57
